Data as given in PubChem BioAssay (NCATS).
Results filed as inconclusive are left out. The source made the active and inactive calls. Unless noted, calls come from the whole dose curve; as a rule, active = well fitted curve in the direction sought with a large enough effect; inconclusive = small, poorly fitted or top-dose-only effect, or another doubt; inactive = no such curve, though single readings can be large; an effect the other way counts as inactive or inconclusive.

Columns and labels:
[1] = Cell Viability - BJ (AID 421; calls by dose curve;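 note: potency is the fitted concentration of half-maximal effect; cells exposed to compound for 40 hours at 37 °C before readout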); conditions: BJ fibroblast viability, qHTS
Method in brief: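 Cytotoxicity in human BJ foreskin fibroblasts is scored as loss of cellular ATP after a 40-hour exposure, measured by luciferase luminescence. Controls are DMSO and 100 uM tamoxifen.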

[2] = Cell Viability - Jurkat (AID 426;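 active = dose-dependent loss of cell ATP signal giving a full or clear fitted curve, ranked by lower potency value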; note: potency is the fitted concentration of half-maximal effect); conditions: qHTS
Method in brief: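 Luminescent ATP read-out (CellTiter-Glo, 20 min at room temperature) after 40 hr compound exposure at 37 °C of Jurkat E6-1 cells, 5000/well. Decreased ATP taken as cytotoxicity; AC50 from standard Hill equation.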

[3] = Cell Viability - Hek293 (AID 427;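 active = compounds whose dose-response curve shows a full or clear partial loss of cell viability, called from curve shape rather than a numeric limit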;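 note: potency is the fitted concentration of half-maximal effect; cells exposed to compound for 40 hours at 37 °C before reading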); conditions: qHTS
Method in brief: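 qHTS, human embryonic kidney (adenovirus-transformed) cells; 40 hr cpd, 37 °C; CellTiter-Glo ATP luminescence. Norm: DMSO = 0, 100 uM tamoxifen = 100% inhibition. Hill-fit AC50.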

[4] = Cell Viability - HepG2 (AID 433; calls by dose curve;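 note: potency is the fitted concentration of half-maximal effect; potency for ATP loss meaning cytotoxicity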); conditions: qHTS
Method in brief: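 HepG2 cells, 1500 per well, treated 40 hr at 37 °C in complete medium; viability from intracellular ATP by CellTiter-Glo luminescence. Normalized to DMSO and 100 uM tamoxifen; AC50 from Hill fit of qHTS concentration-response.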

[5] = Cell Viability - MRC5 (AID 434; calls by dose curve;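 note: potency is the fitted concentration of half-maximal effect; potency reflects cytotoxicity seen as loss of intracellular ATP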); conditions: MRC5 lung fibroblast viability, qHTS
Method in brief: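 AC50 values come from Hill-equation fits of intracellular ATP loss, measured by CellTiter-Glo luminescence. Normal lung fibroblasts (MRC5) had 40 hr compound treatment at 37 C, normalized between DMSO and 100 uM tamoxifen.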

[6] = Cell Viability - SK-N-SH (AID 435; calls by dose curve; note: potency is the fitted concentration of half-maximal effect); conditions: SK-N-SH neuroblastoma cell viability qHTS
Method in brief: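 SK-N-SH neuroblastoma cells (1500/well) treated 40 h at 37 °C in complete medium; viability read as cellular ATP by CellTiter-Glo luminescence. Normalized to DMSO and 100 uM tamoxifen; AC50 from Hill fits of qHTS concentration-response.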

[7] = target: Mitogen-activated protein kinase 10 (Mus musculus) (UniProt Q61831); test: JNK3 AlphaScreen Assay (AID 530; active = well fitted curve in either direction with a large enough effect, not every such curve was filed as active;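 note: kinase came from lysate of stimulated human HepG2 cells; signal reports phosphorylation of biotinylated GST-cJun 1-79 at Ser73 with 10 µM ATP; % is set by controls: 0 for no effect and ±100 for the full control effect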); conditions: JNK3 lysate, c-Jun phosphorylation; series mostly up to 57.1 µM
Method in brief: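 Kinase buffer: 20 mM Tris-HCl pH 7.6, 10 mM MgCl2, 1 mM DTT, 0.1 mM Na3VO4, 0.01% Tween-20; ATP 10 uM. Substrate biotin-GST-cJun(1-79), enzyme from activated HepG2 lysates. Detection by Ser73 phospho-antibody AlphaScreen.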

[8] = Cell Viability - N2a (AID 540); conditions: N2a mouse neuroblastoma cell viability; activity change, negative = cytotoxicity: at 92.2 µM (top of the series);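 note: plate controls were DMSO alone for no effect and tamoxifen control for full effect; nearly all actives have a fitted effect of over 45% in size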
Method in brief: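 N2a mouse neuroblastoma, 1500 cells/well, 5 hr settle; compound 40 hr, 37 °C; CellTiter-Glo 20 min RT; luminescence; Hill-fit AC50.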

[9] = Cell Viability - NIH 3T3 (AID 541); conditions: NIH 3T3 cell viability, qHTS; activity change, negative = cytotoxicity: at 92.2 µM (top of the series);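 note: plate controls were DMSO alone for no effect and tamoxifen positive control for full effect; nearly all actives have a fitted effect of over 25% in size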
Method in brief: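 qHTS format; 40 hr compound exposure, 37 °C; CellTiter-Glo luminescence (cellular ATP) read-out after 20 min at RT. Decrease in ATP = cytotoxicity; AC50 from standard Hill fit.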

[10] = Cell Viability - HUV-EC-C (AID 542); conditions: HUV-EC-C endothelial cell viability, qHTS; series mostly up to 92.2 µM; note: % is set by controls: 0 for no effect and ±100 for the full control effect; nearly all actives have a fitted effect of over 35% in size
Method in brief: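 Luminescent ATP read-out (CellTiter-Glo, 20 min room temperature) after 40 hr compound treatment of HUV-EC-C cells at 37 °C. Concentration-response data fitted with the standard Hill equation to give AC50; tamoxifen and doxorubicin served as positive controls.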

[11] = Cell Viability - H-4-II-E (AID 543); conditions: H-4-II-E rat hepatoma viability; series mostly up to 92.2 µM; note: % is set by controls: 0 for no effect and ±100 for the full control effect; nearly all actives have a fitted effect of over 35% in size
Method in brief: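 qHTS, rat hepatoma H-4-II-E, 1500 cells/well; 40 hr compound exposure, 37 °C; CellTiter-Glo ATP luminescence after 20 min RT; AC50 by standard Hill fit.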

[12] = Cell Viability - SH-SY5Y (AID 544); conditions: SH-SY5Y neuroblastoma cell viability; viability change, negative = cytotoxic: at 92.2 µM (top of the series); note: nearly all actives have a fitted effect of over 55% in size
Method in brief: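 SH-SY5Y, 1500 cells/well, 5 hr pre-incubation 37 °C; cpd 40 hr 37 °C; CellTiter-Glo 20 min RT; luminescence (ATP) read. qHTS concentration-response, Hill fit → AC50. Tamoxifen, doxorubicin as positive controls.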

[13] = Cell Viability - Renal Proximal Tubule (AID 545); conditions: renal proximal tubule cells viability, primary cells of rat origin; series mostly up to 91.7 µM; note: nearly all actives have a fitted effect of over 40% in size
Method in brief: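 Rat renal proximal tubule primary cells, 1000/well, exposed to compounds for 40 hr at 37 °C in complete medium; cellular ATP read by CellTiter-Glo luminescence. AC50 from concentration-response fitted with standard Hill equation.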

[14] = Cell Viability - Mesenchymal (AID 546); conditions: mesenchymal cells viability, qHTS; series mostly up to 91.7 µM;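 note: cells exposed to compound for 40 hours before reading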
Method in brief: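 CellTiter-Glo luminescence (intracellular ATP, 20 min room temperature) after 40 hr compound exposure at 37 °C of 1000 glomerulus-derived human kidney mesenchymal cells/well; AC50 values obtained by fitting qHTS concentration-response data to the Hill equation.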

[15] = Cellular Toxicity (caspase-3) HepG2 (AID 654); conditions: HepG2 caspase-3 activation, luminescence; series mostly up to 92.2 µM;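 note: cells exposed to compound for 16 hours before reading; 0% = DMSO alone and 100% = caspase signal from 100 µM tamoxifen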
Method in brief: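 Luminescent Caspase-Glo 3/7 readout after 16 hr compound exposure of human hepatocellular carcinoma HepG2 cells at 37 °C; qHTS concentration-response, normalized DMSO = 0%, 100 uM tamoxifen = 100%; AC50 by standard Hill equation.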

[16] = Cellular Toxicity (caspase-3) Jurkat (AID 655); conditions: Jurkat caspase-3 activation, luminescence; caspase-3 activation: at 92.2 µM (top of the series), DMSO = 0%, tamoxifen = 100%;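 note: cells exposed to compound for 16 h at 37 °C before reading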
Method in brief: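 Jurkat cells (5000/well) in complete medium exposed 16 h at 37 C; caspase-3/7 activity read by Caspase-Glo luminescence after 20 min at room temperature. Normalized to DMSO and 100 uM tamoxifen; AC50 from Hill fits.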

[17] = Cellular Toxicity (caspase-3) HUV-EC-C (AID 656); conditions: HUV-EC-C cells, caspase-3 activation (apoptosis), vehicle = 0, 100 µM tamoxifen = 100%; series mostly up to 92.2 µM
Method in brief: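 HUV-EC-C cells (1000/well) in complete medium, compound-treated 16 h at 37 °C; caspase-3/7 activity read by Caspase-Glo 3/7 luminescence. Normalized to DMSO (basal) and 100 uM tamoxifen (100%); AC50 from Hill-equation concentration-response fits.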

[18] = Cellular Toxicity (caspase-3) SHSY5Y (AID 657); conditions: SH-SY5Y caspase-3 activation, DMSO zero, 10 µM staurosporine = 100%; series mostly up to 91.7 µM
Method in brief: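 SH-SY5Y human neuroblastoma cells, 1500/well, exposed to compound for 16 hours at 37 °C in complete medium. Caspase-3/7 activity read by Caspase-Glo luminescence after 1 hr at room temperature, normalized to DMSO and 10 uM staurosporine; AC50 from Hill fit.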

[19] = Cellular Toxicity (caspase-3) BJ (AID 658); conditions: BJ fibroblasts, luminescence, normalized: DMSO 0%, staurosporine 100%; series mostly up to 91.7 µM
Method in brief: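 Caspase-Glo 3/7 luminescence, read 1 hr after reagent at room temperature, in normal BJ fibroblasts exposed 16 hours at 37 °C. AC50 values from Hill-equation concentration-response, scaled between DMSO basal and 10 uM staurosporine as 100%.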

[20] = Cellular Toxicity (caspase-3) MRC-5 (AID 659); conditions: MRC-5 cells, luminescence, normalized: DMSO 0%, 10 µM staurosporine 100%; series mostly up to 91.7 µM
Method in brief: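 Luminescent Caspase-Glo 3/7 read-out (1 h, room temperature) after a 16 h, 37 °C compound exposure of MRC-5 lung fibroblasts at 1500 cells/well. Concentration-response AC50 from Hill equation; 0% DMSO, 100% 10 uM staurosporine.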

O=C(O)c1ccc(CO)o1
inactive: Potency [1] > 92 µM | Potency [2] > 92 µM | Potency [3] > 92 µM | Potency [4] > 92 µM | Potency [5] > 92 µM | Potency [6] > 92 µM | outcome [7] | activity change, negative = cytotoxicity [8] -2.4% | Potency [9] | Potency [10] | Potency [11] | Potency [12] | Potency [13] | Potency [14] | Potency [15] | caspase-3 activation [16] 1.29% | outcome [17] | outcome [18] | outcome [19] | outcome [20]

CCC(C)(C)OC
inactive: Potency [1] > 92 µM | Potency [2] > 92 µM | Potency [3] > 92 µM | Potency [4] > 92 µM | Potency [5] > 92 µM | Potency [6] > 92 µM | outcome [7] | activity change, negative = cytotoxicity [8] -20.8% | Potency [9] | Potency [10] | Potency [11] | Potency [12] | Potency [13] | Potency [14] | Potency [15] | caspase-3 activation [16] 1.32% | outcome [17] | outcome [18] | outcome [19] | outcome [20]

C=Cc1ccc(C=C)cc1
inactive: Potency [1] > 92 µM | Potency [2] > 92 µM | Potency [3] > 92 µM | Potency [4] > 92 µM | Potency [5] > 92 µM | Potency [6] > 92 µM | outcome [7] | activity change, negative = cytotoxicity [8] -7.69% | Potency [9] | Potency [10] | Potency [11] | Potency [12] | Potency [13] | Potency [14] | Potency [15] | caspase-3 activation [16] -0.456% | outcome [17] | outcome [18] | outcome [19] | outcome [20]

Cc1ccc(CO)cc1
inactive: Potency [1] > 92 µM | Potency [2] > 92 µM | Potency [3] > 92 µM | Potency [4] > 92 µM | Potency [5] > 92 µM | Potency [6] > 92 µM | outcome [7] | activity change, negative = cytotoxicity [8] -2.9% | Potency [9] | Potency [10] | Potency [11] | Potency [12] | Potency [13] | Potency [14] | Potency [15] | caspase-3 activation [16] 2.2% | outcome [18] | outcome [19]

BrC/C=C/CBr
inactive: Potency [1] > 92 µM | Potency [2] > 92 µM | Potency [3] > 92 µM | Potency [4] > 92 µM | Potency [5] > 92 µM | Potency [6] > 92 µM | outcome [7] | activity change, negative = cytotoxicity [8] 6.2% | Potency [9] | Potency [10] | Potency [11] | Potency [12] | Potency [13] | Potency [14] | caspase-3 activation [16] 1.67% | outcome [17] | outcome [18] | outcome [19] | outcome [20]

Nc1cc(S(=O)(=O)O)ccc1O
inactive: Potency [1] > 92 µM | Potency [2] > 92 µM | Potency [3] > 92 µM | Potency [4] > 92 µM | Potency [5] > 92 µM | Potency [6] > 92 µM | outcome [7] | activity change, negative = cytotoxicity [8] -15.5% | Potency [9] | Potency [10] | Potency [11] | Potency [12] | Potency [13] | Potency [14] | Potency [15] | outcome [17] | outcome [18] | outcome [19] | outcome [20]

CC(C)Cc1nccs1
inactive: Potency [1] > 92 µM | Potency [2] > 92 µM | Potency [3] > 92 µM | Potency [4] > 92 µM | Potency [5] > 92 µM | Potency [6] > 92 µM | outcome [7] | activity change, negative = cytotoxicity [8] 2.65% | Potency [9] | Potency [10] | Potency [11] | Potency [12] | Potency [13] | Potency [14] | Potency [15] | caspase-3 activation [16] 1.45% | outcome [18] | outcome [19]

O=P(O)(OCc1ccccc1)OCc1ccccc1
inactive: Potency [1] > 92 µM | Potency [2] > 92 µM | Potency [3] > 92 µM | Potency [4] > 92 µM | Potency [5] > 92 µM | Potency [6] > 92 µM | outcome [7] | activity change, negative = cytotoxicity [8] 4.67% | Potency [9] | Potency [10] | Potency [11] | Potency [12] | Potency [13] | Potency [14] | Potency [15] | outcome [17] | outcome [18] | outcome [19] | outcome [20]

Nc1cccc(N)c1
inactive: Potency [1] > 92 µM | Potency [2] > 92 µM | Potency [3] > 92 µM | Potency [4] > 92 µM | Potency [5] > 92 µM | Potency [6] > 92 µM | outcome [7] | activity change, negative = cytotoxicity [8] -0.534% | Potency [9] | Potency [10] | Potency [11] | Potency [12] | Potency [13] | Potency [14] | Potency [15] | caspase-3 activation [16] 0.427% | outcome [17] | outcome [18] | outcome [19] | outcome [20]

Cc1ccc(C)c([N+](=O)[O-])c1
inactive: Potency [1] > 92 µM | Potency [2] > 92 µM | Potency [3] > 92 µM | Potency [4] > 92 µM | Potency [5] > 92 µM | Potency [6] > 92 µM | outcome [7] | activity change, negative = cytotoxicity [8] 2.29% | Potency [9] | Potency [10] | Potency [11] | Potency [12] | Potency [13] | Potency [14] | caspase-3 activation [16] 1.04% | outcome [17] | outcome [18] | outcome [19] | outcome [20]

C=C(C)C(=O)OCCCCCCCCCC
inactive: Potency [1] > 92 µM | Potency [2] > 92 µM | Potency [3] > 92 µM | Potency [4] > 92 µM | Potency [5] > 92 µM | Potency [6] > 92 µM | outcome [7] | activity change, negative = cytotoxicity [8] 3.17% | Potency [9] | Potency [10] | Potency [11] | Potency [12] | Potency [13] | Potency [14] | caspase-3 activation [16] -0.118% | outcome [18] | outcome [19]
